Measured potencies and affinities stand elsewhere. Records with an inconclusive call do not appear.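 How the source made its calls: active means samples whose fitted half-maximal inhibition concentration is no more than ten times the top valid dose tested; inconclusive means flat response between -70 and -30, or invalid curve fit; inactive means flat within 30 of zero, potency above limit, or signal rising.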
What follows are compounds tested against Trypsin (Sus scrofa) (UniProt P00761) (assay: trypsin protease activity blockade – biochemical, quenched peptide fluorescence, cherry-pick, selectivity assay for Rce1 protease inhibitor project, dose response (AID 488789)). Settings: porcine trypsin, quenched peptide cleavage fluorescence; series mostly up to 10 µM; activity change, negative = inhibition: at the top concentration.
Sequence of Trypsin (Sus scrofa) (P00761 whole entry, looked up): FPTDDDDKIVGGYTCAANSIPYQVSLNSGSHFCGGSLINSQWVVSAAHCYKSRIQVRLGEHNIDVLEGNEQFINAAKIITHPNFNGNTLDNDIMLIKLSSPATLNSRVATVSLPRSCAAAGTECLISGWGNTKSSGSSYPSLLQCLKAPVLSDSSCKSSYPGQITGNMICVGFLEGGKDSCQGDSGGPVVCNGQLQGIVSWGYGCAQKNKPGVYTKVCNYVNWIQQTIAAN

Activity change, negative = inhibition, inactive:
CN1CCN(CCCNC(=O)c2cc3c(-c4ccc(Cl)cc4)nn(C)c3s2)CC1 -4.72%, CN(C)c1cc(O)c(C(=S)Nc2ccccc2)c(N(C)C)c1 -3.16%, CC(CCc1ccccc1)NCC(O)c1ccc(O)c(C(N)=O)c1 (configuration not stated) -6.32%, Nc1nc2n[nH]nc2c(=O)[nH]1 8.03%, CCN1CCN(CC(O)COc2ccc3c(C)cc(=O)oc3c2)CC1 (configuration not stated) 11.8%, Cc1cc(N2CCN(C(c3ccccc3)c3ccccc3)CC2)n2ncnc2n1 6.42%, Cc1ccc2nc(N(CCN(C)C)C(=O)c3ccc4ccccc4c3)sc2c1 6.43%, Cc1cc(C(=O)N/N=C/c2c3ccccc3cc3ccccc23)n[nH]1 9.63%, COc1ccc(C2/C=C\CN(C(=O)c3ccc(C)cc3)[C@H](Cc3ccccc3)C(=O)N2Cc2ccc(F)cc2)cc1 (some centres not stated) 6.08%, CCN1CCN(c2ccc(NC(=O)c3cccc(OCc4ccccc4)c3)cc2)CC1 0.479%, O=C(c1cc(-c2ccccc2)nc2ccccc12)N1CCN(c2ccccn2)CC1 0.77%, COC(=O)c1ccccc1NC(=O)NCc1cccnc1 -11.2%, CCN(CC)CCN(C(=O)c1cc2ccccc2cc1OC)c1nc2ccc(F)cc2s1 -2.96%, Cc1cc(C)n2nc(CC(=O)NNC(=O)c3ccc(N(C)C)cc3)nc2n1 7.45%, COc1cccc2sc3ccc(C#CC4(O)CCCCC4)cc3c(=O)c12 6.34%, CC(=O)OC1CCC2(C)C(COc3ccc4ccc(=O)oc4c3)C(C)(O)CCC2C1(C)C (configuration not stated) -6.54%, O=C(O)c1ccc2cccc(Cl)c2c1O 9.83%, COc1ccc(S(=O)(=O)N(CC(=O)N2CCCC2)Cc2ccccc2)cc1 2.3%, CCCCN(CC)CCNC(=O)c1cc2c(-c3ccc(Cl)cc3)nn(C)c2s1 66.6%, COc1cccc(-c2c(C(=O)N/N=C/c3sccc3C)nnn2-c2nonc2N)c1 -3.67%, CC1(c2nnc(-c3cccc(Cl)c3)o2)CC(c2cccc(F)c2)=NO1 (configuration not stated) 5.97%, OC1CCN(C(c2ccc3ncccc3c2)c2nnnn2C2CCCCC2)CC1 (configuration not stated) -1.46%, Nc1nnnn1/N=C/c1ccccc1OCc1ccc(Cl)cc1Cl 0.248%, COc1ccccc1NC(=O)/C(=C\c1cccnc1)NC(=O)c1ccc(C)cc1 1.96%, COc1ccc(-c2c(C)oc3c(CN4CCN(C)CC4)c(O)ccc3c2=O)cc1 4.54%, Cc1ccc(SCc2c(C(=O)N/N=C/c3ccccc3)nnn2-c2nonc2N)cc1 1.99%, CSc1ccc(/C=C/C(=O)OCC(=O)NC(C)C)cc1 3.28%, Cc1cc2cc(C(=O)N3CCc4c([nH]c5ccccc45)C3c3ccccn3)ccc2o1 (configuration not stated) 3.48%, Cc1ccsc1/C=N/NC(=O)c1nnn(-c2nonc2N)c1C(C)C 4.12%, CC(=O)c1c(C)[nH]c(C(=O)OCc2ccc(Br)cc2)c1C 3.12%, Cc1cc2cc(C#N)c(NCCNC(=S)NCCCN3CCOCC3)nc2cc1C -4.36%, O=C(Nc1ccc(S(=O)(=O)Nc2ccccc2)cc1)C1COc2ccccc2O1 (configuration not stated) 0.348%, CCCOc1ccc(-c2c(C(=O)N/N=C/c3cccs3)nnn2-c2nonc2N)cc1 21.4%, Cc1cc(Cl)c2oc(C(=O)N3CCN(C(=O)c4ccco4)CC3)c(C)c2c1 11.6%, Cc1ccc(OCCN2C(=O)C(=O)c3cc(C)ccc32)cc1 2.64%, CN1C(=O)/C(=C/c2cccc(Cl)c2)Sc2ccc(C(=O)N3CCOCC3)cc21 12.6%, COc1ccc(Cc2nc3ccc(C(=O)N4CCCC4)cc3o2)cc1 15.7%

Reference: PubChem BioAssay AID488789 (Broad Institute, 2010)
